# Compound activity (PubChem BioAssay)
# Sampled rows, rich in hits. Any-hit rate of the full collection: about 0.93%.
# TRb SRC2 PPI: TRbeta-SRC2 interaction inhibition | P10828 | AID 1469 | Potency, µM (titrated, usually from 106 µM), without a hit: at the highest dose activity change, negative = inhibition, hits mostly inhibitors | TRbeta-SRC2 peptide binding, fluorescence polarization; receptor liganded with 1 µM T3 | hit rate 0.065% among 280,000; active means well fitted inhibition curve with a large enough effect; inconclusive means small, poorly fitted or top-dose-only effect, or effect the other way;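 further: potency means the concentration at half of the fitted maximal effect; plate controls were bound peptide for no effect and peptide without receptor for full effect; nearly all actives have a fitted effect of over 50% in size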
# Target sequence (P10828 whole entry, looked up): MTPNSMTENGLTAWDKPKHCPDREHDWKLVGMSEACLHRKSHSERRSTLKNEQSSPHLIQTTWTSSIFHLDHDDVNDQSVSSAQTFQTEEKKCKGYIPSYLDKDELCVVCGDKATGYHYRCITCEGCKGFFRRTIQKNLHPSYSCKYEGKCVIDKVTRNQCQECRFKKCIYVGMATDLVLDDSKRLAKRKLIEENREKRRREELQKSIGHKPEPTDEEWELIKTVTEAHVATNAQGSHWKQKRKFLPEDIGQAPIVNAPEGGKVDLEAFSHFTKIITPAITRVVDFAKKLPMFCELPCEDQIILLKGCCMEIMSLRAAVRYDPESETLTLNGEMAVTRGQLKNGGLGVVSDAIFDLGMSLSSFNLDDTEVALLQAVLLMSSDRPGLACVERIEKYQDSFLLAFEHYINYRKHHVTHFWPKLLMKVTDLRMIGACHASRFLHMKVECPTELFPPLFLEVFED
#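 Each compound concentration gave % activity, normalized to unbound and bound Texas Red SRC2 controls, from polarization read after 5 hr ambient incubation with T3-loaded human TRb LBD.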
# FBPA coupling cs: coupling enzyme interference in Giardia aldolase counter-screen; coupling enzyme system counterscreen, AmpLite Red fluorescence; activity change, negative = inhibition, % at 58.2 µM, hits read low; hit rate 0.67% among 290,000; AID 2472; in the data active means activity change below about -30%
#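 Fluorescence at 525 nm excitation and 598 nm emission measured inhibition of the coupled detection system without aldolase. Compounds (at 57.5 uM final) were preincubated 10 min at room temperature with coupling enzyme reagent before a 20 min substrate/AmpLite Red step.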
# GoLoco inh red: RGS12 GoLoco-Gai1 interaction inhibition. P63096. Gai1:RGS12 GoLoco peptide FP, rhodamine, 10 min. Potency, µM (top dose mostly 61.6 µM), inactives show at the highest dose activity, negative = inhibition, actives largely listed as inhibitors. hit rate 0.44% among 230,000. AID 880; active means well fitted inhibition curve with a large enough effect, not every such curve was filed as active; inactive means no such curve, though single readings can be large or run the other way; further: potency means the concentration at half of the fitted maximal effect; nearly all actives have a fitted effect of over 30% in size
# TR SRC2 fluor cs: alters Texas Red total fluorescence, flagging assay interference; AID 1479; Potency, µM (highest dose often 106 µM), inactives show at the top dose fluorescence change, negative = quenching; hit rate 0.29% among 280,000; TRb/SRC2 Texas Red total fluorescence interference; active means well fitted curve in either direction with a large enough effect; inconclusive means small, poorly fitted or top-dose-only effect; further: potency means the concentration at half of the fitted maximal effect
#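 Flags fluorescent or light-absorbing compounds by total fluorescence, S + 2P, at 555 nm excitation and 632 nm emission. Mixture: 20 nM Texas Red SRC2 peptide, 0.6 uM human TRb LBD, 1 uM T3, 5% DMSO; compound exposure 5 h at ambient temperature.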
# * marks the source's active call; other numbers are inactive results; ? = inconclusive; / = no result shown; ! = not active in a repeat; [ ] = another dose, or the depositor's remark. Unless noted, on the % scale 0 is the no-effect control and ±100 the full control effect.
SMILES,TRb SRC2 PPI,FBPA coupling cs,GoLoco inh red,TR SRC2 fluor cs
COc1cc(CNc2ccc3[nH]c(=O)[nH]c3c2)cc(Cl)c1OCC(=O)NC(C)(C)C,0%,-44*,10%,-2%
COC(=O)c1c(Cl)nn(C)c1S(=O)(=O)NC(=O)Nc1nc(OC)cc(OC)n1,0%[201 µM],/,/,-3%[201 µM]
CCc1nn(-c2ccccc2)c2nc(-c3ccccc3OC)c3cc(OC)c(OC)cc3c12,-14%,/,/,0.14µM*[quencher]
O=C(CSc1ncc2c(n1)-c1ccccc1N(Cc1ccc(F)cc1)S2(=O)=O)NCc1ccccc1,5%,/,/,0%
CC(C)c1cc2c(c(O)c1O)[C@@]13CCCC(C)(C)C1CC2OC3=O (some centres not stated),/,-30*,/,/
COC(=O)c1ccc(O)cc1,0%,1,-82%,0%
Cc1cc2c(NC(=O)CC(C)(C)CC(=O)O)cccc2nn1,-12%,-36*,22%,0%
Oc1ccc2ccccc2c1C=Nc1ccccc1-c1nc2ccccc2[nH]1,?,-32*,-8%,-19%
COC(=O)c1ccc2c(=O)n(CCCCCC(=O)NCc3ccc(Cl)cc3)c(=O)[nH]c2c1,4%,/,/,-26%
COc1ccc(CCn2c(O)cc3nn(-c4nc5ccccc5s4)c(=O)c-3c2C)cc1,?,-8,62%,22µM*[quencher]
Cc1ccc(NC(=O)CSc2nc(-c3ccco3)cc(C(F)(F)F)n2)cc1,-5%,/,/,0%
O=C(CSc1nnc2[nH]c(=O)cc(-c3ccccc3)n12)Nc1ccc(OC(F)(F)F)cc1,-2%,/,/,0%
Cc1ccc2ccccc2c1[N+](=O)[O-],-4%,/,9%,-3%
COc1ccccc1NC(=O)CN(Cc1ccco1)C(=O)c1cncc(Br)c1,4%,-31*,2%,4%
CCn1c(/C=C/Nc2ccccc2)[n+](CC)c2cc(Cl)c(Cl)cc21,-4%,1,1.6µM*,-2%
O=c1c(O)cccc2cc(O)c(O)c(O)c12,4%,-36*,4µM*!,?
O=C1C(Cl)=C(N2CCN(c3ccccc3[N+](=O)[O-])CC2)C(=O)c2ccccc21,-2%,-41*,-1%,-7%
Cc1ccccc1NC(=S)Nc1cccc2cnccc12,-2%,-52*,6%,-5%
O=C1CCC[C@@H](C2=CCCCC2=O)C1,0%[11.2 µM],0,/,2%[11.2 µM]
O=C(O)c1cc(N(Cc2ccccc2O)Cc2cc(O)ccc2O)ccc1O,3%,-1,-23%,-3%
CC1(C)Cc2c(C#N)c(N)n(-c3ccccc3)c(=S)c2CO1,-2%,-17,-12%,-2%
COC(=O)c1c(N)n(-c2ccc(NC(C)=O)cc2)c2nc3ccccc3nc12,4%,-30*,32%,-3%
CCOc1ccc(OCC)c(C2C(C#N)=C(N)N(c3cccnc3)C3=C2C(=O)CC(C)(C)C3)c1 (configuration not stated),-2%,-52*,12%,-5%
CC(=O)Nc1c(S(=O)(=O)c2ccccc2)c2nc3ccccc3nc2n1Cc1ccccc1,-2%,0,5%,-3%
Cc1cc2nc3ccc(=[N+](C)C)cc-3sc2cc1N,7.9µM*,-42*,-32%,45µM*[fluorescent]
S=C(NCCc1ccccc1)Nc1cccc2cnccc12,12%,-36*,6%,-2%
CCOC(=O)CSc1nc2ccc(N3CCOCC3)cc2c(=O)n1Cc1ccc2c(c1)OCO2,-2%,-31*,3%,-1%
Cc1cc(OCc2cc(C(=O)N(C)C3CCOCC3)no2)cc(C)c1Cl,/,0,/,/
Cc1ccc(-c2c(CN3CCN(c4cc(Cl)ccc4C)CC3)csc2C)cc1,-1%,/,/,-3%
Cc1cc(C)c(Nc2cc(S(=O)(=O)O)c(N)c3c2C(=O)c2ccccc2C3=O)c(C)c1,45µM*,-4,6%,-24%
